NR2F2 inh = inhibitors of human COUP-TFII (NR2F2). P24468. HEK293T NGFI-A luciferase reporter, luminescence. inhibition, % at 8.6 µM. 0.7% of 370,000 active. AID 686940;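 active means inhibition above a per-plate cutoff, mean inhibition of test wells between control levels plus 3 SD, cut at about 38% in these data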;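 further: cells cotransfected with COUP-TFII expression vector driving the NGFI-A reporter; 0% = median of COUP-TF2 test wells and 100% = reporter-only cells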
Target sequence (P24468 whole entry, looked up): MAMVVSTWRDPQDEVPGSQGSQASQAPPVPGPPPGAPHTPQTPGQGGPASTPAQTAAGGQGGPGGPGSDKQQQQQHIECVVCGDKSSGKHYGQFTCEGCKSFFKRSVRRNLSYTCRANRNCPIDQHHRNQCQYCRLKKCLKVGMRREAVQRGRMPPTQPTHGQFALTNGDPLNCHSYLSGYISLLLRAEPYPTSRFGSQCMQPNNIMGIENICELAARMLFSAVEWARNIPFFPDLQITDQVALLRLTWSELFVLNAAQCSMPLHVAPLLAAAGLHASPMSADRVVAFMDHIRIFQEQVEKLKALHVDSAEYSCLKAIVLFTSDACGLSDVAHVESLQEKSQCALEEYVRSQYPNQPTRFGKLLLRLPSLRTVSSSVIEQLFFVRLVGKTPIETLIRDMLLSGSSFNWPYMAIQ
Gli-Sufu block = blocks Gli-Sufu signaling in a luciferase reporter; inhibition, % at 5 µM; Sufu-KO-LIGHT fibroblasts, Gli luciferase reporter luminescence; AID 588413; 0.74% of 340,000 active;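 active means inhibition above about 55%, limit read from the data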;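 further: 0% = DMSO-treated cells and 100% = wells with medium but no cells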
Jurkat NFkB inh = inhibitors of the PMA/ionomycin-induced NF-kB reporter in Jurkat cells. 0.53% of 330,000 active. PMA/ionomycin-induced NF-kB luciferase reporter, luminescence. inhibition, % at 4 µM; in the data active means inhibition above about 50%
TAG inh = triacylglycerol accumulation inhibition; H9c2 cells, Nile Red lipid (TAG) fluorescence; cells loaded with 200 µM oleic acid; inhibition, % at 12.5 µM; 0.66% of 230,000 active; AID 651582;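 active means pattern-corrected inhibition of lipid staining of at least 50% with the nuclear-stain viability signal not falling by more than 50%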;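 further: 0% = DMSO wells and 100% = triacsin C control wells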
697 NFkB inh = inhibitors of the PMA/ionomycin-induced NF-kB reporter in 697 B cells; 697 B-cell NF-kB luciferase reporter, 16 h; inhibition, % at 4 µM; 0.33% of 330,000 active; AID 435022; in the data active means inhibition above about 35%
H9c2 protect = protects H9c2 cardiomyocytes from peroxide injury. 0.63% of 360,000 active. H2O2 injury protection, ATPLite, 2 h. AID 588492. protection from H2O2 cell death, % at 20 µM;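 active means compounds giving at least 50% protection of heart cells from peroxide-induced death in the single-dose screen, raw or plate-pattern-corrected value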;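 further: 0% = DMSO wells with peroxide and 100% = DMSO wells without peroxide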
Gli antag conf = Gli-SUFU antagonism confirmation, single concentration; 40% of 2,500 active; shares compounds with Gli-Sufu block; Sufu-KO-LIGHT cells, Gli luciferase reporter, luminescence; inhibition, % at 5 µM;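 active means mean inhibition at 5 µM reaching about 45%, limit read from the data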;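 further: plate controls were DMSO-treated cells for no effect and wells lacking cells for full effect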
Gli cytotox = cytotoxicity counter-screen for Gli-SUFU antagonists | shares compounds with Gli-Sufu block | Sufu-KO-LIGHT cells cytotoxicity, ATP luminescence | cytotoxicity, % at 5 µM | 32% of 2,500 active | AID 651994;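 active means mean cytotoxicity at 5 µM above about 25%, limit read from the data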;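 further: cells exposed to compound overnight for roughly 16 to 18 hours; plate controls were DMSO wells with cells for no effect and medium without cells for full effect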
Wnt3a cs = counter-screen for Gli-SUFU antagonists: Wnt3a reporter inhibition; inhibition, % at 6.25 µM; shares compounds with Gli-Sufu block; 20% of 2,500 active; Wnt-LIGHT cells, Wnt3a-driven luciferase reporter, luminescence;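 active means mean inhibition above about 25%, limit read from the data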
An asterisk follows results filed as active; . = no result shown. A selection: hits, their analogues and other compounds. The true share with any hit is near 2.6%.

SMILES	NR2F2 inh	Gli-Sufu block	Jurkat NFkB inh	TAG inh	697 NFkB inh	H9c2 protect	Gli antag conf	Gli cytotox	Wnt3a cs
CCN(CC)Cc1cc2ccccc2c2c1COC2	3	94*	15	.	24	-2	13	8	-16
COC(=O)c1cc2c(c3c4cc(F)ccc4n(S(=O)(=O)c4cccc(C)c4)c13)C(=O)N(c1ccc(OC)cc1)C2	-4	.	.	.	.	.	.	.	.
CCN(CC)S(=O)(=O)c1cccc(NC(=O)CCSc2ccc(Cl)cc2)c1	10	51	.	-16	.	-12	10	28*	-33
Cc1cc(=O)n2nc(N3CCCC(C(=O)NCCCN4CC(C)CC(C)C4)C3)sc2n1 (stereo not drawn)	0	60*	-4	.	0	-7	22	12	-5
Cc1ccccc1-n1c(=O)cc(N2CCc3ccccc32)[nH]c1=O	-15	63*	14	8	0	-2	29	-11	-4
CC(C)N1Cc2nnn(Cc3ccccc3)c2-c2cc(N3CCCC3)ccc2S1(=O)=O	-13	.	.	.	.	.	.	.	.
CCCC(=O)NC1CCc2cc(OC)c(OC)c(OC)c2-c2ccc(OC)c(=O)cc21 (stereo not drawn)	-66	56*	.	39	.	6	58*	64*	-2
CC(=O)Nc1cccc(NC(=O)CCn2cnc3cc(C)c(C)cc32)c1	-1	58*	2	.	2	-5	11	6	-57
CC(Oc1ccccc1)C(=O)Nc1nc(-c2ccncc2)cs1 (stereo not drawn)	-6	0	14	-6	4	-7	.	.	.
O=C(NCCCO)C(=O)Nc1ccc2c(c1)N(S(=O)(=O)c1cccs1)CCC2	-2	-1	14	7	21	-1	.	.	.
C#CCNC(=O)C[C@@H]1C(=O)N(Cc2ccc(OC)cc2)/C2=C/CCCCC[C@@]21C(=O)OCC	0	.	.	.	.	.	.	.	.
CC(OC(=O)CCc1nc2ccccc2c(=O)[nH]1)C(=O)Nc1cccc(C(F)(F)F)c1 (stereo not drawn)	-2	0	2	-2	9	34	.	.	.
O=C(CNS(=O)(=O)c1ccc(Br)s1)N1CCN(c2ccccn2)CC1	3	.	.	.	.	.	.	.	.
CCOC(=O)N1C(=O)C[C@](Sc2ccc(OC)cc2)(C(=O)N2CCN(c3ncccn3)CC2)[C@H]1c1ccc(OC)cc1	-5	.	.	.	.	.	.	.	.
O=C1C(Cc2cccc([N+](=O)[O-])c2)SC(=Nc2ccccc2)N1c1ccccc1 (stereo not drawn)	7	62*	-4	.	-10	0	19	24	-36
COc1ccc(CCN(C(=O)C(F)(F)F)C(C(=O)NC2CCCC2)c2cccs2)cc1 (stereo not drawn)	12	51	-6	.	-37	-4	10	21	-10
Cc1cc(NCCCN2CCOCC2)n2ncc(-c3ccc(Cl)cc3)c2n1	-12	-53	-104	.	-87	3	.	.	.
CN(C(=O)[C@@H](C1CC1)[C@@H](O)c1ccc2ccccc2c1)c1ccccc1	8	.	.	.	.	.	.	.	.
Cc1ccc(N=c2c([N+](=O)[O-])nn(-c3ccc4c(c3)OCCO4)n2O)cc1F	17	61*	40	2	7	2	65*	-2	70*
O=C(Nc1ccc2oc(-c3ccccc3F)nc2c1)c1cncc(Br)c1	7	-21	-32	4	-126	1	.	.	.
COC(=O)/C=C1\OC(C)c2ccccc21 (stereo not drawn)	-12	.	.	.	.	.	.	.	.
COc1ccc(CN2CCN(CCCc3ccccc3)C(CCO)C2)cc1OC (stereo not drawn)	-8	-8	-6	5	-6	4	.	.	.
CCc1cccc2c(C(=O)COC(=O)c3nn(C)c(=O)c4ccccc34)c[nH]c12	7	99*	-7	10	-12	34	30	6	-86
Cc1ccc(C(=O)N2CCN3C(=O)c4ccccc4C23c2ccc(Cl)cc2)cc1 (stereo not drawn)	-51	56*	24	-23	-8	-16	61*	10	-23
CCOC(=O)CNC(=O)CSc1nnc(-c2cccs2)o1	-3	.	.	.	.	.	.	.	.
SMILES	NR2F2 inh	Gli-Sufu block	Jurkat NFkB inh	TAG inh	697 NFkB inh	H9c2 protect	Gli antag conf	Gli cytotox	Wnt3a cs
O=C1CCC2(CCC(c3ccccc3)CC2)N1CCO (stereo not drawn)	13	.	.	.	.	.	.	.	.
CCCNC(=O)c1ccc(N2CCC3(CC2)CC(c2ccccc2)=NO3)c(NC(=O)c2ccccc2)c1	17	18	18	.	22	28	.	.	.
CCc1cccc(CC)c1NC(=S)/C(=C(\[O-])c1ccc(Cl)s1)[n+]1ccccc1	-4	53	-1	-5	7	-7	25	18	-4
CCOC(=O)[C@@H](CCc1ccccc1)N[C@@H](C)C(=O)N1CCC[C@H]1C(=O)O	1	.	.	.	.	.	.	.	.
COC(=O)[C@H](C(C)C)N(CCc1cn(CC2CCCCC2)nn1)S(=O)(=O)c1ccccc1Br	9	.	.	.	.	.	.	.	.
NC(=O)C1CCN(c2ncc(Br)s2)CC1	-8	.	.	.	.	.	.	.	.
COc1ccc(C(=O)N2CC(=O)Nc3ccc(F)cc3C2c2ccccc2)cc1 (stereo not drawn)	11	67*	.	.	.	4	20	6	-8
COC(=O)c1ccc2c(c1)C(NC(C)=O)CCc1cc(OC)c(OC)c(OC)c1-2 (stereo not drawn)	-79	65*	.	34	.	4	60*	57*	14
CCOC(=O)c1sc2nc(CC(=O)OC)nc(NCc3ccc(Cl)cc3)c2c1C	.	55*	29	.	5	-12	53*	26*	-19
N/C(=N\OC(=O)c1ccc(Cl)cc1)c1ccc(Cl)cc1	-6	-71	-103	-8	-96	-15	.	.	.
N#C/C(=C/c1cccc(O)c1)C(=O)NCc1ccc(Cl)cc1	1	-5	9	.	-11	-5	.	.	.
O=C1CCCN1CCCNc1ncnc2c1[nH]c1ccc(Cl)cc12	-8	-2	6	.	9	0	.	.	.
CC(=O)NNc1ncnc2c1cnn2-c1ccccc1	-7	57*	10	5	3	-2	20	31*	-10
CCOc1ccc(-n2c(SCc3ccc(C#N)cc3)nnc2-c2cccnc2)cc1	8	95*	-18	15	-7	8	27	4	-24
O=C(NCCc1c[nH]c2ccccc12)OCc1cn(-c2cccc(C(F)(F)F)c2)nn1	-1	.	.	.	.	.	.	.	.

Assay outcomes: PubChem, several laboratories
